Laboratory results as given in PubChem BioAssay (EPA / NIEHS).
Inconclusive results are not listed. The source made the active and inactive calls. Rule for the calls: active = hit-call score of the fitted dose curve at least 0.9, where 1 is the maximum; inconclusive = response in the unintended direction; inactive = score below 0.9.

Read-out: Cytochrome P450 3A4 (Homo sapiens) (UniProt P08684)
Experiment: CLD_CYP3A4_24hr: CellzDirect (CLD) Gene Expression Assay for xenobiotic metabolism (CYP3A4) at 24 hours (AID 2283689)
Experimental: CLD_24hr is a cell-based, multiplexed-readout assay that uses hepatocyte, a human liver primary cell, with measurements taken at 24 hours after chemical dosing in a 96-well plate.CLD_CYP3A4_24hr is one of 16 assay component(s) measured or calculated from the CLD_24hr assay. It is designed to make measurements of mRNA induction, a form of inducible reporter, as detected with chemiluminescence signals by Quantitative Nuclease Protection Assay (qNPA) technology.Data from the assay component CLD_CYP3A4_24hr was analyzed at the endpoint, CLD_CYP3A4_24hr, in the positive analysis fitting direction relative to DMSO as the negative control and baseline of activity. Using a type of inducible reporter, gain-of-signal activity can be used to understand changes in the reporter gene as they relate to the gene CYP3A4. Furthermore, this assay endpoint can be referred to as a primary readout. To generalize the intended target to other relatable targets, this assay endpoint is annotated to the cyp intended target family, where subfamily is xenobiotic metabolism.
Human hepatocyte cultures were treated daily for two consecutive days with fresh dosing solutions containing appropriate concentrations of the 320 ToxCast chemicals (chemical identities were blinded to CellzDirect and other ToxCast collaborators), vehicle control (0.2% DMSO), and positive control inducers as summarized in Table 1. Due to the large number of treatment groups and chemicals examined, the ToxCast chemicals were divided into two groups (spanning two independent cultures of hepatocytes from separate donor preparations (Hu778: ToxCast plates 1 and 2; Hu776: ToxCast plates 3 and 4). Each preparation of human hepatocyte cultures was treated with respective vehicle control, medium only control, set of six positive controls/reference chemicals for the five hepatic receptor pathways, and a subset of eight of the ToxCast chemicals (indoxacarb, pyrithiobac-sodium, norflurazon, cyhalofop-butyl, methomyl, thiram, acetochlor, and propiconazole). These replicate data, coupled with internal replicates designed within the blinded ToxCast chemical library, provided additional data to evaluate interindividual differences between hepatocyte preparations and their potential impact on chemical profiles.Cell morphology and integrity were evaluated using phase-contrast microscopy as an indicator of hepatocyte cell health (Tyson & Green, 1987). Cultures for each treatment group (i.e., media, vehicle [0.2% DMSO], positive control inducers [multiple concentrations], and the ToxCast chemicals [multiple concentrations]) were observed and cell morphology was assessed relative to vehicle control cultures at each harvest time point (0, 6, 24, or 48 h). […] Images were evaluated at the conclusion of the study to assess changes in cell integrity and account for the effects of chemical exposure on uncharacteristic changes in concentration-dependent gene expression profiles. The results from these determinations of apparent cytotoxicity were annotated (yes/no) alongside the corresponding qNPA data for reference.At the conclusion of each treatment period, hepatocyte cultures (96-well) were washed with 1 volume of HBSS, lysed by addition of 25 ul ArrayPlate lysis buffer (HTG, Tucson, AZ), and 70 ul/well of Denaturation Oil, denatured by incubation at 95C for 10 min, and frozen at approximately -70C until analysis by nuclease protection assay (qNPA) (Roberts et al., 2007). For qNPA analysis, cell lysates were thawed at 50C for approximately 30 min, qNPA probes were added, and samples were incubated at 95C for 10 min to begin the detection process by denaturing the target RNA, dissociating the duplexes and secondary structure hybridization. At the conclusion of the hybridization period, S1 nuclease reagent was added to each sample to digest all nonprotected nucleotides at 50C for 60-90 min. […]

Chain of Cytochrome P450 3A4 (Homo sapiens) (P08684 whole entry, looked up): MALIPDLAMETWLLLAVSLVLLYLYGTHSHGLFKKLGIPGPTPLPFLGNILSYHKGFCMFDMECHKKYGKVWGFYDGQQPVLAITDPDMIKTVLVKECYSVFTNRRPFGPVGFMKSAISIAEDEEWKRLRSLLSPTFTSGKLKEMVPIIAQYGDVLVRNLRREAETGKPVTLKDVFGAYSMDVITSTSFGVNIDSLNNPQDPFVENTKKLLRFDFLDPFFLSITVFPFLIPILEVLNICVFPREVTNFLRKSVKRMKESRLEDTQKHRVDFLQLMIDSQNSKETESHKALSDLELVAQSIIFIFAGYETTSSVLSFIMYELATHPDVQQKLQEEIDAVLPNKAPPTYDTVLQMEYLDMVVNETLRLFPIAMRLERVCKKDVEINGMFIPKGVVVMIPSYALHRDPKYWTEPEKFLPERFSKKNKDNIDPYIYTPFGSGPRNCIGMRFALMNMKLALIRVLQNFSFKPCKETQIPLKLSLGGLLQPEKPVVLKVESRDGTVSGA

SMILES | outcome | AC50
Cc1cnc(C2=NC(C)(C(C)C)C(=O)N2)c(C(=O)O)c1 (stereo not given) | inactive | –
Cc1nc(N(C)C)nc(OC(=O)N(C)C)c1C | – | 20 µM (active)
COP(=O)(OC)O/C(C)=C/C(=O)N(C)C | inactive | –
COc1cc(OC)nc(NC(=O)NS(=O)(=O)c2ncccc2OCC(F)(F)F)n1 | inactive | –
CCCC(=NOCC)C1=C(O)CC(CC(C)SCC)CC1=O (stereo not given) | – | 32.9 µM (active)
CC1(C)C(C(=O)OC(C#N)c2cccc(Oc3ccccc3)c2)C1(C)C (stereo not given) | – | 13 µM (active)
Nc1c(Cl)c(Cl)nc(C(=O)O)c1Cl | inactive | –
Nc1c(Cl)c(F)nc(OCC(=O)O)c1Cl | inactive | –
CSC(=O)c1c(C(F)F)nc(C(F)(F)F)c(C(=O)SC)c1CC(C)C | – | 2.07 µM (active)
C=CCOC(=O)C(C)(C)OC(=O)c1cc(-n2c(=O)cc(C(F)(F)F)n(C)c2=O)ccc1Cl | – | 0.47 µM (active)
CCOP(=S)(OCC)Oc1nc(Cl)n(C(C)C)n1 | – | 0.677 µM (active)
CCCN(CC)CC1COC2(CCC(C(C)(C)C)CC2)O1 (stereo not given) | – | 4.82 µM (active)
CC1(C)CON(Cc2ccccc2Cl)C1=O | – | 20 µM (active)
CC1(C)CCC(=Cc2ccc(Cl)cc2)C1(O)Cn1cncn1 (stereo not given) | inactive | –
COc1cc(Cl)c(OC)cc1Cl | inactive | –
CCSC(=O)N1CCCCCC1 | – | 0.0865 µM (active)
OC(c1ccc(Cl)cc1)(c1ccc(Cl)cc1)C(Cl)(Cl)Cl | – | 4.09 µM (active)
Cc1cc(C)nc(Nc2ccccc2)n1 | – | 1.78 µM (active)
CCOc1nc(C(Cl)(Cl)Cl)ns1 | inactive | –
Cn1c(-c2ccccc2)cc(-c2ccccc2)[n+]1C | inactive | –

SMILES | outcome | AC50
COC(=O)N(C(=O)N1CO[C@@]2(C(=O)OC)Cc3cc(Cl)ccc3C2=N1)c1ccc(OC(F)(F)F)cc1 | – | 6.53 µM (active)
O=c1n(Cl)c(=O)n(Cl)c(=O)n1Cl | inactive | –
CCOP(=O)(OCC)Oc1nc(Cl)c(Cl)cc1Cl | – | 3.97 µM (active)
O=C(O)c1c(Cl)ccc2cc(Cl)cnc12 | inactive | –
CCN(CC)C(=O)C(C)Oc1cccc2ccccc12 (stereo not given) | inactive | –
CS(=O)(=O)c1cc(C(F)(F)F)ccc1C(=O)c1cnoc1C1CC1 | – | 9.79 µM (active)
N#Cc1c[nH]cc1-c1cccc2c1OC(F)(F)O2 | – | 4.26 µM (active)
O=P(O)(O)CCCl | inactive | –
N#Cc1c(Cl)cccc1Cl | inactive | –
CS(=O)(=O)c1ccc(C(=O)C2C(=O)CCCC2=O)c([N+](=O)[O-])c1 | inactive | –
COP(=S)(OC)Oc1ccc([N+](=O)[O-])c(C)c1 | – | 16.6 µM (active)
COc1ccc(-c2ccccc2)cc1NNC(=O)OC(C)C | inactive | –
CCCCC(C#N)(Cn1cncn1)c1ccc(Cl)cc1 (stereo not given) | – | 9.54 µM (active)
CCCCOCN(C(=O)CCl)c1c(CC)cccc1CC | inactive | –
COC(=O)NC(=S)Nc1ccccc1NC(=S)NC(=O)OC | – | 3.97 µM (active)
CC(C)=CC1C(C(=O)OCc2coc(Cc3ccccc3)c2)C1(C)C (stereo not given) | inactive | –
CC(C)N1C(=O)c2ccccc2NS1(=O)=O | inactive | –
CC(C)NC(=O)N1CC(=O)N(c2cc(Cl)cc(Cl)c2)C1=O | – | 9.31 µM (active)
CO/N=C(/C1=NOCCO1)c1ccccc1Oc1ncnc(Oc2ccccc2Cl)c1F | inactive | –
COCc1cnc(C2=NC(C)(C(C)C)C(=O)N2)c(C(=O)O)c1 (stereo not given) | inactive | –
